CYP2C9 act = activators of human CYP2C9; recombinant CYP2C9, luciferin-H conversion, luminescence; active compounds read high; factor 1 = untreated enzyme, 0 = blocked; activation factor at 5 µM; 96,000 tested, 1.4% active; P11712;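 active = activation factor of 2 or more for CYP2C9 at a 5 µM dose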
CYP2C19 inh = blocks human cytochrome P450 2C19. P33261. CYP2C19 Supersomes, luciferin-H EGE luminescence, 30 min. inhibition, % at 5 µM. 96,000 tested, 21% active;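 active = CYP2C19 inhibition above a set limit at 5 µM in the primary screen, cut at about 50% in these data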
Target sequence (P33261 whole entry, looked up): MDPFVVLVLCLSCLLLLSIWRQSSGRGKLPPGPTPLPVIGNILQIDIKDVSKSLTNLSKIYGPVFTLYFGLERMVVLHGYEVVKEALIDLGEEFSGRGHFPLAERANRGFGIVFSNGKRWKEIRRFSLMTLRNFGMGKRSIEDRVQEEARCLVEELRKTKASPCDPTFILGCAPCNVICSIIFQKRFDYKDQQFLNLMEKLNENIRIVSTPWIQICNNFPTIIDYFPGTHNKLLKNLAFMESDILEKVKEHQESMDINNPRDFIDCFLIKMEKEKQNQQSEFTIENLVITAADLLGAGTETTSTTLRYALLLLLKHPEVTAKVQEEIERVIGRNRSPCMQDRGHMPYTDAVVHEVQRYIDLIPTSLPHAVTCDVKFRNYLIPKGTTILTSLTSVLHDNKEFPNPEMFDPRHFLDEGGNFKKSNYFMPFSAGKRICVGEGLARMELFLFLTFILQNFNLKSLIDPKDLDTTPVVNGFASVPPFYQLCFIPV
CYP2C19 activ = increases human CYP2C19 enzyme activity; P33261; recombinant CYP2C19, luciferin-H EGE luminescence; active compounds read high; 0 = fully inhibited enzyme, 1 = untreated enzyme; activation factor at 5 µM; 96,000 tested, under 10 active; AID 1025;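 active = activation factor of at least 2 at 5 µM in the primary screen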
CYP2C9 inhib = blocks human cytochrome P450 2C9; P11712; CYP2C9 Supersomes, luciferin-H conversion, luminescence; inhibition, % at 5 µM; 96,000 tested, 20% active; AID 777;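 active = blocking of liver enzyme CYP2C9 beyond about 50% at 5 µM, limit read from the data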
Cav3 T inh = human Cav3.2 channel inhibition, primary screen | O95180 | Cav3.2-expressing cells, Fluo-4 calcium fluorescence FDSS; active compounds read low | B-score at 10 µM | 100,000 tested, 4% active | AID 449739;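 active = single-dose well whose peak fluorescence ratio is a statistical outlier from its plate by either plate-standardised score or position-corrected B-score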
Each line names hits and unclear results; the compound was inactive in the other large screens. In the library only some 27% were active in any assay of this set; here they are far more common.

CCCNC(=O)c1c(N)n(CC2CCCO2)c2nc3ccccc3nc12 (stereo unspecified)	Cav3 T inh -6.2
CCCCn1c(=O)c(C(=O)Nc2nc3ccccc3[nH]2)c(O)c2ccccc21	none (no result: Cav3 T inh)
C[C@H]1CCCC(=O)CCCCCc2cc(O)cc(O)c2C(=O)O1	none (no result: CYP2C9 act, CYP2C19 inh, CYP2C19 activ, CYP2C9 inhib)
O=P(N[C@@H](c1ccccc1)[C@@H]1C[C@H]1CO)(c1ccccc1)c1ccccc1	none (no result: CYP2C9 act, CYP2C19 inh, CYP2C19 activ, CYP2C9 inhib)
Cc1nc2nc(SCC(=O)N3CCC4(CC3)OCCO4)nn2c(C)c1Cc1ccccc1	none
COC(=O)C1=C(c2ccc(S(C)(=O)=O)cc2)C[C@@H]2CC[C@H]1N2C(=O)NCC1CC1	none (no result: CYP2C9 act, CYP2C19 inh, CYP2C19 activ, CYP2C9 inhib)
COC(=O)C1=C(c2ccccc2)C[C@@H]2CC[C@H]1N2C(=O)NCCO	none (no result: CYP2C9 act, CYP2C19 inh, CYP2C19 activ, CYP2C9 inhib)
NC(=O)CN1CCCC1=O	none (no result: CYP2C9 act, CYP2C19 inh, CYP2C19 activ, CYP2C9 inhib)
CCC(=O)c1cn(Cc2ccccc2C#N)c2ccccc12	CYP2C19 inh 76, CYP2C9 inhib 52
O=C1Nc2ccccc2/C1=C/c1cnc[nH]1	CYP2C19 inh 99, CYP2C9 inhib 92
COC(=O)c1c(C)n(Cc2ccc3c(c2)OCO3)c2ccc(O)cc12	CYP2C19 inh 82, CYP2C9 inhib 79
CCN1C[C@]2(CO)CC[C@H](OC)[C@@]34C5C[C@H]6[C@H](OC)C5[C@](O)(C[C@H]6OC)[C@@H](C(OC)C23)[C@@H]14 (stereo partly specified)	none (no result: CYP2C9 act, CYP2C19 inh, CYP2C19 activ, CYP2C9 inhib)
CC12CNCC(C)(CNC1)C2O (stereo unspecified)	none
CCCCOCCCn1c(N)c(C(=O)OCCOC)c2nc3ccccc3nc21	CYP2C9 inhib 52
Cc1cnn(C2CCN(C)CC2)c1N	none
Cc1cc2c(s1)NC(=O)CN=C2c1cccs1	CYP2C19 inh 50.5
COc1ccc(C2NCc3ccccc3-n3cccc32)cc1 (stereo unspecified)	none
COc1cccc(N2C(=O)NC(=O)C3(Cc4cc(C)ccc4N(C)C3)C2=O)c1 (stereo unspecified)	CYP2C9 inhib 83.9
CN1C(=O)c2ccccc2Sc2ccc(C(=O)N3CCC4(CC3)OCCO4)cc21	none (no result: Cav3 T inh)
C/C=C1\CN2[C@H]3C[C@@]45c6ccccc6N(C)[C@H]4[C@@H]2CC1C3[C@H]5O (stereo partly specified)	Cav3 T inh -4.6 (no result: CYP2C9 act, CYP2C19 inh, CYP2C19 activ, CYP2C9 inhib)
C=CCn1c(O)c(C(C)=NCc2cc(OC)cc(OC)c2)c(=O)[nH]c1=O	CYP2C19 inh 83, CYP2C9 inhib 85
Cn1cccc1CNCCc1ccccc1	none
CCN(CCCl)Cc1ccccc1Br	Cav3 T inh -5.1 (no result: CYP2C9 act, CYP2C19 inh, CYP2C19 activ, CYP2C9 inhib)
COP(=O)(OC)C1(Nc2ccc(C)cc2)CCCCC1	CYP2C19 inh 83
Cc1ccc(OP(=O)(O)Oc2ccc(C)cc2)cc1	none (no result: CYP2C9 act, CYP2C19 inh, CYP2C19 activ, CYP2C9 inhib)
O=P(N1CCCCC1)(N1CCCCC1)C(Cl)(Cl)Cl	none
CN1C(=O)N(C)C(=O)C2(Cc3ccccc3N3CCOCC32)C1=O (stereo unspecified)	CYP2C19 inh 98
COC(=O)c1c(C)[nH]c(C(=O)C(Cc2ccccc2)N(C)C)c1C (stereo unspecified)	CYP2C19 inh 92, CYP2C9 inhib 92
O=c1c2ccccc2[nH]c(=S)n1-c1ccc2c(c1)OCO2	CYP2C19 inh 97.0, CYP2C9 inhib 83.0 (no result: Cav3 T inh)
CC(O)(CS(=O)(=O)c1ccc(F)cc1)C(=O)Nc1ccc(C#N)c(C(F)(F)F)c1 (stereo unspecified)	none (no result: CYP2C9 act, CYP2C19 inh, CYP2C19 activ, CYP2C9 inhib)
COc1cc(-n2c(=S)[nH]c3ccccc3c2=O)c(Cl)cc1Cl	CYP2C19 inh 90, CYP2C9 inhib 58
C=CCn1c(O)c(C(C)=NCc2cccnc2)c(=O)[nH]c1=O	CYP2C19 inh 68
CC(C)CCP(=O)(O)c1ccccc1	none
COc1ccc(CCNCc2ccc(F)cc2)cc1OC	CYP2C19 inh 52
CCCCn1c(N)c(C(=O)OCC2CCCO2)c2nc3ccccc3nc21 (stereo unspecified)	CYP2C19 inh 68, CYP2C9 inhib 74
CN[C@@H]1C[C@@H](c2ccc(Cl)c(Cl)c2)c2ccccc21	none (no result: CYP2C9 act, CYP2C19 inh, CYP2C19 activ, CYP2C9 inhib)
O=C(c1ccco1)c1cn(Cc2ccccc2Cl)c2ccccc12	CYP2C9 inhib 89, Cav3 T inh -6
Cn1c(C(=O)O)c(CC(=O)N2CCN(Cc3ccccc3)CC2)c2ccccc21	none
CCCCc1nc2ccccc2c(=O)n1-c1ccccc1O	CYP2C19 inh 54
O=c1c2ccccc2nc(-c2cccs2)n1-c1ccccc1	none
O=C(c1cccn2c(=O)c3ccc(Cl)cc3nc12)N1CCC2(CC1)OCCO2	none (no result: Cav3 T inh)
CCC(=NCC1CCCO1)c1c(O)n(-c2ccc(Cl)cc2)c(=O)[nH]c1=O (stereo unspecified)	none
O=C(Cn1cc(C(=O)c2ccccc2F)c2ccccc21)NCc1ccco1	none
CC1(C)C2([N+](=O)[O-])CNCC1([N+](=O)[O-])CNC2	none (no result: CYP2C9 act, CYP2C19 inh, CYP2C19 activ, CYP2C9 inhib)
CC(=O)OC1(c2ccccc2)CCN(C)C(C)C1C (stereo unspecified)	none (no result: CYP2C9 act, CYP2C19 inh, CYP2C19 activ, CYP2C9 inhib)
COc1ccc(C(CC(=O)N2CCC3(CC2)OCCO3)NS(=O)(=O)c2ccc(F)cc2)cc1 (stereo unspecified)	none
CC(=O)OC1(Cc2ccccc2)CN2CCC1c1ccccc12 (stereo unspecified)	CYP2C19 inh 74.3, CYP2C9 inhib 59.6
CC(C)CCn1c(=O)c(C(=O)Nc2ccccc2S(N)(=O)=O)c(O)c2ccccc21	Cav3 T inh -5.39
O=C(c1ccccc1)c1cn(CC(=O)N2CCCC2)c2ccccc12	none
CCN1CCN(Cc2cc(OC)c(OC)cc2[N+](=O)[O-])CC1	none
CC1CN(C)C(C)(C)CC1(O)c1ccccc1 (stereo unspecified)	none
CCOC(=O)C1=C(N)OC2=C(C(=O)CC(C)(C)C2)C12C(=O)Nc1ccccc12 (stereo unspecified)	none
CCOP(=O)(OCC)C(c1ccccc1)N(C)C=O (stereo unspecified)	none
CCOC(=O)c1c(C)n(Cc2ccccc2)c2ccc(OCC(O)CN3C(=O)CNC3=O)cc12 (stereo unspecified)	CYP2C19 inh 68, CYP2C9 inhib 87
CCCCn1c(=O)c(C(=O)Nc2cnccn2)c(O)c2ccccc21	Cav3 T inh -2.64
CC(C)OC(=O)c1c(N)n(CC2CCCO2)c2nc3ccccc3nc12 (stereo unspecified)	none
O=c1[nH]c2ccccc2o1	none (no result: CYP2C9 act, CYP2C19 inh, CYP2C19 activ, CYP2C9 inhib)
CCn1c(O)c(C=Nc2ccc(N3CCOCC3)cc2)c(=O)n(CC)c1=S	Cav3 T inh -4.48
O=C(O)Cn1cc(C(=O)c2ccccc2)c2ccccc21	none
COCCOC(=O)c1c(C)n(C)c2ccc(OC(=O)N(C)C)cc12	CYP2C9 inhib 53.6
O=c1cc(C(F)(F)F)c2cc3c4c(c2o1)CCCN4CCC3	Cav3 T inh -7.8
CCOC(=O)c1c(C)n(COCCO)c2ccc(O)cc12	none
COc1ccc(OC)c(N2C(=O)NC(=O)C3(Cc4cc(C)ccc4N(C)C3)C2=O)c1 (stereo unspecified)	CYP2C9 inhib 80.1
Cc1ccccc1-n1c(C)nc2sccc2c1=O	CYP2C19 inh 53

Source: PubChem
